Screening results deposited in PubChem by several laboratories.
Sampled rows, rich in hits. Any-hit rate of the full collection: about 1.9%.
EP2 mod = modulators of human EP2 prostaglandin E2 receptor; AID 940; hit rate 0.83% among 260,000; P43116; EP2-expressing cells, cAMP HTRF FRET, PGE2 co-stimulation; induction, % at 25 µM;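 active = compounds whose cAMP rise, as percent of the full-agonist control response, exceeds 60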;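 also: rat C6 glioma line stably carrying human EP2 under a CMV promoter; the protocol text gives 20 µM as final concentration; 100% = response of wells given 1 µM PGE2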
S1P4 antag = blocks the human S1P4 receptor | O95977 | S1P4-expressing cells, antagonist mode, reporter read-out | inhibition, % at 4.98 µM | hit rate 0.26% among 220,000 | AID 1510; in the data active = inhibition above about 29%;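 also: 0% = wells stimulated with agonist and 100% = vehicle wells without agonist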
PGE2 EP2 inh = EP2 receptor (human) inhibition; hit rate 0.52% among 260,000; P43116; inhibition, % at 25 µM; C6 glioma cells expressing human EP2, cAMP TR-FRET; cells stimulated with saturating PGE2;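 active = percent inhibition above 40 after rounding to a whole number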;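 also: rat C6 glioma host cells with rolipram phosphodiesterase inhibitor present; the protocol text gives 20 µM as final concentration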
S1P3 antag = S1P3 (human) receptor antagonism | AID 485 | CHO S1P3 NFAT-BLA reporter, FRET fluorescence, antagonist mode | inhibition, % at 4.98 µM | hit rate 0.27% among 170,000;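 active = inhibition above the plate cutoff, the mean inhibition of test wells on that plate plus 3 SD, cut at about 28% in these data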;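 also: cells challenged with S1P at its EC80 of 0.8 µM; blue over green emission ratio from cleaved BLA substrate after 4 h stimulation; 0% = S1P-stimulated wells and 100% = unstimulated DMSO-only wells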
Target sequence (Q99500 whole entry, looked up): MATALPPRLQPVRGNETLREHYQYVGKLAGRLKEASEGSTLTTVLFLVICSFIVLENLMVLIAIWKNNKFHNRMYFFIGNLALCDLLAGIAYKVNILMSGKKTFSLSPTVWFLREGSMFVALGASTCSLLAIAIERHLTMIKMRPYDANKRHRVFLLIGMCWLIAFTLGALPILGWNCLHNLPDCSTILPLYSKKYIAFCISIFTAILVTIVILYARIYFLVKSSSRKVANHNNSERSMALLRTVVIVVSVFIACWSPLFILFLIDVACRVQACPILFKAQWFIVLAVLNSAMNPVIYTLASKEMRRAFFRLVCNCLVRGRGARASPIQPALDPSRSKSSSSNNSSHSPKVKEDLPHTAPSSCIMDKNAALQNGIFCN
S1P4 agonist = activates the human S1P4 receptor; S1P4-expressing cell line, agonist reporter assay; activation, % at 4.98 µM; hit rate 0.35% among 220,000; AID 1509; in the data active = activation above about 11%;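 also: 0% = DMSO vehicle and 100% = reference agonist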
Numbers without * were called inactive; . = no result shown; ! = not confirmed by another sample.

SMILES	EP2 mod	S1P4 antag	PGE2 EP2 inh	S1P3 antag	S1P4 agonist
Cc1ccccc1C(=O)N1CCN(c2ccc(NC(=O)c3ccc([N+](=O)[O-])o3)cc2)CC1	-154.0	.	130.3*	.	.
CC(NC(=O)c1ncoc1-c1ccccc1C(F)(F)F)c1ccccn1 (centres undefined)	7.9	.	2.7	.	.
COc1cccc(NC(=O)Cc2ccccc2)c1	-6.5	-1.0	11.5	-35.8	0.8
Cc1cc(C)c2nc(SCC(=O)Nc3nc(C)c(C)s3)cc(C)c2c1	61.2*	.	19.3	.	.
COc1ccc(-c2ncc(CNC3(c4ccc(OC)cc4)CCCC3)cn2)cc1	-92.1	.	9.2	.	.
Cc1c(/C(Cc2ccccc2)=N/O)c2ccccc2n1C	63.4*	7.2	0.8	.	0.1
Cc1ccc(N2CCCC2=O)cc1S(=O)(=O)Nc1ccc(N2CCCC2=O)cc1	-39.3	.	4.5	.	.
CCCC(c1nnnn1C1CCCCC1)N(Cc1ccco1)Cc1cc2cc(C)c(C)cc2[nH]c1=O (centres undefined)	71.8*	.	8.5	.	.
Cc1cc(-c2cccs2)c2c(n1)sc1c(=O)[nH]c(=O)[nH]c12	31.1	0.4	47.0*	-26.5	0.7
O=C1CC(N2CCC(c3nc4ccccc4[nH]3)CC2)C(=O)N1 (centres undefined)	-15.9	.	11.6	.	.
O=C1NC2(CCN(C(=O)c3cc4c(s3)CCC4)CC2)Nc2ccccc21	-17.2	.	5.4	.	.
CC(C)C(c1nnnn1Cc1ccc2c(c1)OCO2)N1CCN(C2CCCCC2)CC1 (centres undefined)	-10.6	.	10.8	.	.
Cc1sc(-n2c(C)ccc2C)c(C#N)c1C	55.8	8.1	3.9	.	1.7
Nc1nc(-c2ccccc2)c(-c2ccccc2)c(-c2nc(N)nc(-c3ccccc3)c2-c2ccccc2)n1	13.0	.	47.8*	.	.
CC(C)c1ccc(/C=C/C(=O)Nc2ccc(CN3CCOCC3)cc2)cc1	-49.9	-10.2	24.9	-2.9	-0.2
Cc1ccc(S(=O)(=O)N2CCSC2)cc1C	-13.9	-8.4	109.4*!	.	-3.9
O=C1OCC2=C1C(c1ccc(F)cc1)c1cc3c(cc1N2)OCCO3 (centres undefined)	38.4	-2.4	9.3	35.0*	1.2
COc1ccc(OC)c(NS(=O)(=O)c2ccc(Cl)nc2)c1	14.5	-11.0	5.1	-6.2	0.2
O=C(c1nc2ccccc2s1)C1CCN(C(=O)c2cscn2)CC1	-100.5	.	.	.	.
COc1cc(CC(=O)N2CCC(C(=O)c3cccnc3)CC2)cc(OC)c1OC	-6.7	.	8.0	.	.
Oc1ccc(O)cc1	-33.6	.	109.9*!	.	.
COC(=O)CSc1nnc(CNc2ccc(Cl)cc2)n1C	-42.3	.	7.5	.	.
CCOc1nc(CC(C)C)c2c(c1C#N)CC(C)(C)OC2	61.9*	0.5	5.8	3.3	-1.3
CCOC(=O)c1c(NC(=O)c2ccc(Cl)s2)sc(C)c1C	.	.	13.2	-22.1	.
COc1ccccc1N1CCN(S(=O)(=O)CC23CCC(CC2=O)C3(C)C)CC1 (centres undefined)	-2.4	-1.2	12.6	-16.3	1.3
SMILES	EP2 mod	S1P4 antag	PGE2 EP2 inh	S1P3 antag	S1P4 agonist
CCOc1ccc(/C=c2\sc3nc(-c4ccco4)nn3c2=O)cc1OCC	75.1*	-6.5	8.1	12.6	-2.4
CC(=O)CCc1oc2ccccc2c1-c1ccccc1	78.7*	-12.8	4.9	8.2	1.5
Cc1ccc(NC(=O)Cn2cnc3sc(C)c(C)c3c2=O)cc1	-29.8	.	9.2	.	.
CC(C)(C)C1CCc2onc(C(=O)NCc3ccc(F)cc3)c2C1 (centres undefined)	31.1	3.9	.	63.7*	0.6
O=C(N/N=C/c1ccccn1)c1cc(-c2ccc3ccccc3c2)n[nH]1	-8.7	-4.4	51.0*	5.7	-0.2
Cc1ccc2cc(CN(C(=S)NCCc3ccccc3)C3CCCC3)c(=O)[nH]c2c1	15.1	.	6.8	.	.
CCc1ccc2c(c1)N(C[C@H](C)CN(C)C)c1ccccc1S2	-12.9	.	43.9*	.	.
C[C@@H](Cn1nc(-c2cccs2)oc1=O)NC(=O)CCc1nn(C)c(=O)c2ccccc12	-48.5	.	8.9	.	.
O=C(Nc1ccccc1Cl)N1CCNCC1	-10.1	.	7.1	.	.
Cc1cccc(Cn2c(NC3CCCC3)nc3c2c(=O)[nH]c(=O)n3C)c1	-13.1	.	13.7	.	.
O=C(NC1(c2ccccc2)CCCC1)c1ccc(Cn2cccn2)cc1	-35.4	.	11.7	.	.
COc1ccc2c(c1)c1c(C)c3cnccc3c(C)c1n2CCCN	32.2	.	48.5*	.	.
